Measurements: PubChem BioAssay (NCATS)
Results filed as inconclusive are left out. Activity calls are given as the source filed them. Unless noted, calls follow the shape of the dose curve; as a rule, active = well fitted curve in the direction sought with a large enough effect; inconclusive = small, poorly fitted or top-dose-only effect, or another doubt; inactive = no such curve, though single readings can be large; an effect the other way counts as inactive or inconclusive.

What was measured:
[1] = Cell Viability - LYMP1-002 - Assay at 24 hr (AID 993); also: potency is read from the fitted curve at half-maximal effect
How it was run: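 qHTS cytotoxicity at 24 h: CellTiter-Glo ATP luminescence in lymphoblastoid line LYMP1-002 incubated with compound at 37 °C. Concentration-response modeled with the Hill equation for AC50; tetraoctylammonium bromide served as positive control.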

[2] = Cell Viability - LYMP1-002 - Assay at 40 hr (AID 994); also: potency is read from the fitted curve at half-maximal effect; nearly all actives have a fitted effect of over 60% in size
How it was run: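 Cytotoxicity was read as loss of cellular ATP (CellTiter-Glo luminescence) after 40 hr compound exposure at 37 C of 2500 LYMP1-002 lymphoblastoid cells per well. Concentration-response data were fitted with the standard Hill equation to give AC50.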

[3] = Cell Viability - LYMP1-002 - Assay at 16 hr (AID 948); also: potency is read from the fitted curve at half-maximal effect
How it was run: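 In this qHTS, lymphoblastoid LYMP1-002 cells (human) receive compounds for 16 hr at 37 C. Viability is taken from CellTiter-Glo ATP luminescence, and AC50 derives from standard Hill fits.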

[4] = Cell Viability - LYMP2-004 (AID 966); also: potency is read from the fitted curve at half-maximal effect; nearly all actives have a fitted effect of over 65% in size
How it was run: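 AC50 values come from Hill modelling of concentration-dependent loss of intracellular ATP, measured by CellTiter-Glo luminescence. Human LYMP2-004 lymphoblastoid cells (2500/well) were exposed to compound for 24 h at 37 C.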

[5] = Cell Viability - LYMP2-009 (AID 968); also: potency is read from the fitted curve at half-maximal effect; nearly all actives have a fitted effect of over 55% in size
[6] = Cell Viability - LYMP2-025 (AID 976); also: potency is read from the fitted curve at half-maximal effect
How it was run: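 Cytotoxicity read as loss of intracellular ATP (luciferase luminescence) after 24 h compound treatment at 37 C. Uses LYMP2-025 lymphoblastoid cells in 1536-well format; Hill-equation modelling gives AC50; tetraoctylammonium bromide as positive control.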

[7] = Cell Viability - LYMP2-002 (AID 977);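 also: potency is read from the fitted curve at half-maximal effect; compound exposure lasted 24 h at 37 °C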
How it was run: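 Human lymphoblastoid cells (2500/well) in complete medium were preincubated 5 hr at 37 C, then exposed to compounds for 24 hr at 37 C. Intracellular ATP was read by CellTiter-Glo luminescence; AC50 came from Hill-equation concentration-response fits.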

[8] = qHTS assay for small molecule antagonists of the retinoid-related orphan receptor gamma (ROR-gamma) signaling pathway - cell viability counter screen (AID 720652; active = well fitted curve in the direction sought with a large enough effect in the repeat runs; an effect the other way counts as inactive or inconclusive;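 also: potency is read from the fitted curve at half-maximal effect; compound exposure lasted 16 hr before ATP read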)
How it was run: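 Cytotoxicity counter screen: intracellular ATP (CellTiter-Glo luminescence) measured in the doxycycline-induced CHO RORE-luciferase reporter line after 16 hr compound exposure at 37 C, 5% CO2.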

[9] = molecular target: Luciferin 4-monooxygenase (Photinus pyralis) (UniProt P08659); assay: Biochemical firefly luciferase enzyme assay for NPC (AID 624030);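 also: purified P. pyralis luciferase at 10 nM with luciferin and ATP substrate; series mostly up to about 59 µM; nearly all actives have a fitted effect of over 70% in size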
Chain of Luciferin 4-monooxygenase (Photinus pyralis) (P08659 whole entry, looked up): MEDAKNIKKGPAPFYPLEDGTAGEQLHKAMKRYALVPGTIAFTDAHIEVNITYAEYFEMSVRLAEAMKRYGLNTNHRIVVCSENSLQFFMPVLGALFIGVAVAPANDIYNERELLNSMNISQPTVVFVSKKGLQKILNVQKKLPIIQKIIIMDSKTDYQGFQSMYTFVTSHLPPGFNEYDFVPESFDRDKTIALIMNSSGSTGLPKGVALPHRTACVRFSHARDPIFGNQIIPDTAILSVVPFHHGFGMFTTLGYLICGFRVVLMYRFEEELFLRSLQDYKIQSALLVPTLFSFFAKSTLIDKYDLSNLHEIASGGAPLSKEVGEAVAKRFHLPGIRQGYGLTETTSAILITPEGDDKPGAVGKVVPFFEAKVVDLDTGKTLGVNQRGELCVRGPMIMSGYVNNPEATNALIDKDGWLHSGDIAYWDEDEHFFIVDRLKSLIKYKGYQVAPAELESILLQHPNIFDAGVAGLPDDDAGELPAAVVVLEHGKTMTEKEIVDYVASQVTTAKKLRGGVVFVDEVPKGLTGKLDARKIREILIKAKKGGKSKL
How it was run: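 Direct inhibition of firefly luciferase enzyme (10 nM final, 50 mM Tris Acetate) assessed by luminescence within 5 minutes. Percent activity scaled between DMSO and PTC124 positive control, with concentration-effect curves classified by fit quality and response.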

[10] = Confirmation and Secondary Assay for Modulators of Hemoglobin Beta Chain Splicing at IVS2 654 locus (AID 910);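 also: HeLa cells stably carrying EGFP split by mutant beta-globin IVS2-654 intron; per-well total GFP intensity by laser scanning cytometry after 2-day treatment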
How it was run: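 Readout: per-well total peak green fluorescence (488 nm ex, 500–520 nm em) from objects 5–250 µm, reflecting correct splicing of an EGFP-654 reporter. Compounds were applied for 2 days at 37 °C to overnight-plated HeLa EGFP-654 cells; controls were DMSO and 500 nM IVS2-654 PNA.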

In the case of `C=CC(=O)OCC(CO)(COC(=O)C=C)COC(=O)C=C`, the Potency [1] is reported as 3.98 µM (active) and the Potency [2] is reported as 5.01 µM (active).
In the case of `O=Nc1ccc(Nc2ccccc2)cc1`, the Potency [3] is reported as 10 µM (active), the Potency [4] is reported as 7.94 µM (active) and the Potency [5] is reported as 7.94 µM (active). For the same molecule, the Potency [6] was 10 µM (active), the Potency [7] was 5.01 µM (active) and the Potency [1] was 7.94 µM (active). The Potency [2] was 12.6 µM (active).
With `C=C1CC[C@H](O)C/C1=C/C=C1\CCC[C@]2(C)[C@@H]([C@H](C)CCCC(C)C)CC[C@@H]12` the Potency [8] was 66.8 µM (active).
For `CC1(C)CC/C(=C\c2ccc(Cl)cc2)C1(O)Cn1cncn1` (configuration not stated), the Potency [9] was “inactive”.
In the case of `CCOP(=S)(OCC)SCn1c(=O)oc2cc(Cl)ccc21`, the Potency [10] is reported as “inactive”.
